Measured values as given in the supplement of paper PMC11732987, “Enantioselective OTUD7B fragment discovery through chemoproteomics screening and high-throughput optimisation” (Communications Chemistry, 2025).

Key:
Assay in all cases: log2 ratio of Biotin-Ahx-Ub-VS probe labelling (fragment/DMSO); higher = less target engagement (more negative = stronger competition), active = hit call of the paper (q ≤ 0.05, log2 ratio ≤ -1)
Conditions in all cases: compound concentration: 200 uM; treatment time: 3 h
[1] = biological target: USP16 (UniProt Q9Y5T5)
USP16, sequence (Q9Y5T5 whole entry, looked up, the tested form may be a part): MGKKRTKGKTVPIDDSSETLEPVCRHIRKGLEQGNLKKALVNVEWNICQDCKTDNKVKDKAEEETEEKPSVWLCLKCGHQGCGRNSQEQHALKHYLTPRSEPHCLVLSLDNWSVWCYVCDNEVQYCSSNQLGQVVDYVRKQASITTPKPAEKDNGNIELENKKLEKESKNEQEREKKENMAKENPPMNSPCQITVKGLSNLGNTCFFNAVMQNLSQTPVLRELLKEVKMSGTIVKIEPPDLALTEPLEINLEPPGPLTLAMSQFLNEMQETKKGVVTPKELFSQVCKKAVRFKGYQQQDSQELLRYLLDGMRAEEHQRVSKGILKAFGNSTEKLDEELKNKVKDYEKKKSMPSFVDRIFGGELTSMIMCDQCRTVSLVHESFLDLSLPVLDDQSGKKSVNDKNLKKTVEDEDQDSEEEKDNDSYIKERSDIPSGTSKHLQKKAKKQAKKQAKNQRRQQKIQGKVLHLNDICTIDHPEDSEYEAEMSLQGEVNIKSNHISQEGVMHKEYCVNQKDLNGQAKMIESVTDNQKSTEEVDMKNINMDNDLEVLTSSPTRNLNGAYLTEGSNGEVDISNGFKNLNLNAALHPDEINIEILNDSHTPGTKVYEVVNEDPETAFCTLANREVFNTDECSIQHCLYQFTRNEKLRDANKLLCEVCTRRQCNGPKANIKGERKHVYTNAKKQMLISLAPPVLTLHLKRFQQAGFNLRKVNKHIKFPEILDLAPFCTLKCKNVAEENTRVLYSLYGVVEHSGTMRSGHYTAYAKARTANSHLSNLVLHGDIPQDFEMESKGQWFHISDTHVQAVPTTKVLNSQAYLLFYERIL
In short: (§1)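 Using Biotin-Ahx-Ub-VS at 0.5 µM final for 1 h, DUBs were labelled in HEK293T lysate (495 µg per sample) that had first been treated in triplicate with fragment at 200 µM or vehicle for 3 h. NeutrAvidin enrichment, LysC and trypsin digestion and diaPASEF LC-MS/MS followed. Spectronaut label-free quantities were global-median-normalised. Values are average log2 fragment/vehicle ratios by unpaired t-test, using proteins with ≥2 unique peptides.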

[2] = biological target: T1, USP19 (UniProt O94966)
T1 sequence (whole entry): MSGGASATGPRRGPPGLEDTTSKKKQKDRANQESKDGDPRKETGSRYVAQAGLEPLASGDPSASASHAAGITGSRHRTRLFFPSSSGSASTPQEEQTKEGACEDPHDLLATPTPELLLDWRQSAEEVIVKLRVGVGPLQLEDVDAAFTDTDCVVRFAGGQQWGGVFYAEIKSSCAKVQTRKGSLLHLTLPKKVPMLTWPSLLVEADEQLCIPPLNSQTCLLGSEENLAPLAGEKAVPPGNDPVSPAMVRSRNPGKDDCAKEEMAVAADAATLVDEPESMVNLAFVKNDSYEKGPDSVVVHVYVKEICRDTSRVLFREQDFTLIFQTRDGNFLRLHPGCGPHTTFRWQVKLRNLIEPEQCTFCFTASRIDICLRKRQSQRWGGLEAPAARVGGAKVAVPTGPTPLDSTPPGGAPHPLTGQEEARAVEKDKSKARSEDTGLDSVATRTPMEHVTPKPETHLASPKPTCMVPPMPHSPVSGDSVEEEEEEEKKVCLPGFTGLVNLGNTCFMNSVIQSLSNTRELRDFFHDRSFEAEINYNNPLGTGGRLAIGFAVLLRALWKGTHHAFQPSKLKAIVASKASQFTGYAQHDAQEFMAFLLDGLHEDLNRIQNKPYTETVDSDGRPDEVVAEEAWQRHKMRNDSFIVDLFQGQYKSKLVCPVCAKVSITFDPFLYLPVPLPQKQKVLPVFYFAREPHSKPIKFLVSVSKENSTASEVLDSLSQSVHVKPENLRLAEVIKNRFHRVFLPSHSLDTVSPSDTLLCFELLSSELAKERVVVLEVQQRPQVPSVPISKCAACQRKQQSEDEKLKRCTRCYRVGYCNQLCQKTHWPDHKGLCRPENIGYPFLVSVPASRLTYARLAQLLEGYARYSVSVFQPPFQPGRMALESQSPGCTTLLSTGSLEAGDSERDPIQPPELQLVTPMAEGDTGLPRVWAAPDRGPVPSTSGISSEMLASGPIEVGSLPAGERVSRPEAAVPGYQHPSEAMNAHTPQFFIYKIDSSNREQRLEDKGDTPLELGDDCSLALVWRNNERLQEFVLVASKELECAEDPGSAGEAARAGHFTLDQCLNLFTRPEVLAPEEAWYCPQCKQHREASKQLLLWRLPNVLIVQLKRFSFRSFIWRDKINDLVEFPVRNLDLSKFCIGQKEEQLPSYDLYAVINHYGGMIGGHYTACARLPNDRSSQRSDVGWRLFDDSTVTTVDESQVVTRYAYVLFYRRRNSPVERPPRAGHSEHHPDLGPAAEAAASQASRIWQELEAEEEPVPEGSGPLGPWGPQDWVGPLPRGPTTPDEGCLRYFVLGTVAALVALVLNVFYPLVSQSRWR
In short: as §1

[3] = biological target: USP24 (UniProt Q9UPU5)
USP24, sequence (Q9UPU5 whole entry): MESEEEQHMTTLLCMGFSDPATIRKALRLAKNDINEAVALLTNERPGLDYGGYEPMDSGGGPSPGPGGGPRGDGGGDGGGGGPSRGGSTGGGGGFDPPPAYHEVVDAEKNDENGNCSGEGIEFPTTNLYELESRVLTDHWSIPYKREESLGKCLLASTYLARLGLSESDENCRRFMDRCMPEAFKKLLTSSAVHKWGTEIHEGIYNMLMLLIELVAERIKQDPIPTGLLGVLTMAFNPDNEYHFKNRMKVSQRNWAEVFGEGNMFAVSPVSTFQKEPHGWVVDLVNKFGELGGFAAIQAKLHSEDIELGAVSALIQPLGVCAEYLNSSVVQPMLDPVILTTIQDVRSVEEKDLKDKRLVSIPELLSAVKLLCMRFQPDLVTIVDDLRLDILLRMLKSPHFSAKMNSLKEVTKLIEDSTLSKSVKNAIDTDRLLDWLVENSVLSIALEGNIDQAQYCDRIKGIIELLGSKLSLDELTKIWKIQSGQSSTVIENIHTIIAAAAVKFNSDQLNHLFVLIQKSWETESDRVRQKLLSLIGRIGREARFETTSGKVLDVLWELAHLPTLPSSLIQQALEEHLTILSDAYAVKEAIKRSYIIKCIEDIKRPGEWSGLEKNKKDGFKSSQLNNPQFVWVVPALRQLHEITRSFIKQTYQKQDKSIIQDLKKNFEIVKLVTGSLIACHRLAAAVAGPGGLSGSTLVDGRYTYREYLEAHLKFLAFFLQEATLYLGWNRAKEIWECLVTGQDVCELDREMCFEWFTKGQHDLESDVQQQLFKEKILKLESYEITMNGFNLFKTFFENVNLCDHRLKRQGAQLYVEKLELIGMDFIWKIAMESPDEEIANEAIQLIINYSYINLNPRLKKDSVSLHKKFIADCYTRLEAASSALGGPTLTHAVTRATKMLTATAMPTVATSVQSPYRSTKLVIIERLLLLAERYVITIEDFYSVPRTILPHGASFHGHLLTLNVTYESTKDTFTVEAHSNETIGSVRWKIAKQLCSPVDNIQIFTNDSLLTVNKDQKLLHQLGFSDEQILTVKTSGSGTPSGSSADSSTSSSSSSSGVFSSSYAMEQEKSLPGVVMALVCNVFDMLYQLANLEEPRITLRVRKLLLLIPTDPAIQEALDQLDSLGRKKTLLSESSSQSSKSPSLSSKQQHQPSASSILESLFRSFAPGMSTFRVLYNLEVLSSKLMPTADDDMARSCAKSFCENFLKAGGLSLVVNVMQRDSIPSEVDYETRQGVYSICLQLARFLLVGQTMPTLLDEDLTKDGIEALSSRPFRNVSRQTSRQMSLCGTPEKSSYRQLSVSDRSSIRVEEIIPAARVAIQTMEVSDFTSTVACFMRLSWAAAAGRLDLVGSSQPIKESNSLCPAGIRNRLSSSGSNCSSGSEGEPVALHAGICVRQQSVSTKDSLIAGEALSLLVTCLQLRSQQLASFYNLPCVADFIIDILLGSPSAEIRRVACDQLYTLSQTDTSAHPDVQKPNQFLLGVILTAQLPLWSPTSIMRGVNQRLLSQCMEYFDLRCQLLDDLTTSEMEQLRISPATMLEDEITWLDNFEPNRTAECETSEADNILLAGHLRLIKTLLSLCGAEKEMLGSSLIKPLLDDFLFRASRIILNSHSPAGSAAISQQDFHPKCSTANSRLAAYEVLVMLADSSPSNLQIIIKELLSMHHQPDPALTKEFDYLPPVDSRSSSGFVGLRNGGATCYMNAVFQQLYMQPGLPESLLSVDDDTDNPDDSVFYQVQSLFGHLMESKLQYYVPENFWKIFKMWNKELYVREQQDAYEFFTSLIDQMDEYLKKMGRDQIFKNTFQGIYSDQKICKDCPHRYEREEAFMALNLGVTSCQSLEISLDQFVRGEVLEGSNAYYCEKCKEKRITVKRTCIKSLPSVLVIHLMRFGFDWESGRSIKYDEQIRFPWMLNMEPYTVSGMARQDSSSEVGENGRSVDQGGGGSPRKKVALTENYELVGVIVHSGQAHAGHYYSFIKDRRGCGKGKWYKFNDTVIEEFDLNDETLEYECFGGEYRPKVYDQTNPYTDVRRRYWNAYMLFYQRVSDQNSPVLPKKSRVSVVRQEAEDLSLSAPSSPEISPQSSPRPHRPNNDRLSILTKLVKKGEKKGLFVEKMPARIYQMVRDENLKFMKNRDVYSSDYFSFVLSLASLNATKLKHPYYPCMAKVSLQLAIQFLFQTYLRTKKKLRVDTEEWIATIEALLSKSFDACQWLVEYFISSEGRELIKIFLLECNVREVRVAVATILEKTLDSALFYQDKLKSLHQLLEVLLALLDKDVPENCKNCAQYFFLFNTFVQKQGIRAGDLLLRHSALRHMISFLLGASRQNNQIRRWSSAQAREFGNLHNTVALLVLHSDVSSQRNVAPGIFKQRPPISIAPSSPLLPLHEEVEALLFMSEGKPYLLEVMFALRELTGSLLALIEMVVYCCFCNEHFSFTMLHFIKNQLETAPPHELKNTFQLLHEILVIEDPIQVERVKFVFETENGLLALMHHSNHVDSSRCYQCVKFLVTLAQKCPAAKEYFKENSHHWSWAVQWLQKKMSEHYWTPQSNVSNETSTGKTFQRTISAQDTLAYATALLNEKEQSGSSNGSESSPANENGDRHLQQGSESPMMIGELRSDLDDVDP
In short: as §1

[4] = biological target: T2, USP25 (UniProt Q9UHP3)
T2 sequence (whole entry): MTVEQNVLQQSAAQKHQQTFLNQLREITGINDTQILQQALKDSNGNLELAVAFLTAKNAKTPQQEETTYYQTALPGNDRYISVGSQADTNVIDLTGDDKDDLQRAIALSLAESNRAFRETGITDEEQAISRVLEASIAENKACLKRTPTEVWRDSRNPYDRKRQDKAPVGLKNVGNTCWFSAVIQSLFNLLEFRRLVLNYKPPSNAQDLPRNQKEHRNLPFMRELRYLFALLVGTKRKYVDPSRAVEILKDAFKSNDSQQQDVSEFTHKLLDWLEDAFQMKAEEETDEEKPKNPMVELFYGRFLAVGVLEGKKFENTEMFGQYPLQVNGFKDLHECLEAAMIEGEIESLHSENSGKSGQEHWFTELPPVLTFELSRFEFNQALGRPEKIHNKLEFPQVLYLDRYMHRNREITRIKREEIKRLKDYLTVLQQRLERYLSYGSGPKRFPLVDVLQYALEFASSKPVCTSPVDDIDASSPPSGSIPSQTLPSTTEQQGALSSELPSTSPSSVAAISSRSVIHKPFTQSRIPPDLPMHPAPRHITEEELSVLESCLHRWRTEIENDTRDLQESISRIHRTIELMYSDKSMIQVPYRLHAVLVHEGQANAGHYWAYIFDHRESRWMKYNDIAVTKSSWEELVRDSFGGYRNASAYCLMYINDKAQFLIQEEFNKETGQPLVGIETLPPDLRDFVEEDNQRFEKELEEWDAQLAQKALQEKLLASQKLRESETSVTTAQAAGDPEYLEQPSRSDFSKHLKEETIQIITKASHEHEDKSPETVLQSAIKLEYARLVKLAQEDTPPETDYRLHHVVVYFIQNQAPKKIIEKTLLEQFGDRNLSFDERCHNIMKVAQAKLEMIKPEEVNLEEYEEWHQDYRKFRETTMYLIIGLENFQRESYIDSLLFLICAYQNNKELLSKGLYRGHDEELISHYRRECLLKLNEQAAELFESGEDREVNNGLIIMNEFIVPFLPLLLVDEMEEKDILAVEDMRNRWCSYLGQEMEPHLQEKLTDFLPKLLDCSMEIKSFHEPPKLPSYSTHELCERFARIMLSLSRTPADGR
In short: as §1

[5] = biological target: T3, USP28 (UniProt Q96RU2)
T3 sequence (whole entry): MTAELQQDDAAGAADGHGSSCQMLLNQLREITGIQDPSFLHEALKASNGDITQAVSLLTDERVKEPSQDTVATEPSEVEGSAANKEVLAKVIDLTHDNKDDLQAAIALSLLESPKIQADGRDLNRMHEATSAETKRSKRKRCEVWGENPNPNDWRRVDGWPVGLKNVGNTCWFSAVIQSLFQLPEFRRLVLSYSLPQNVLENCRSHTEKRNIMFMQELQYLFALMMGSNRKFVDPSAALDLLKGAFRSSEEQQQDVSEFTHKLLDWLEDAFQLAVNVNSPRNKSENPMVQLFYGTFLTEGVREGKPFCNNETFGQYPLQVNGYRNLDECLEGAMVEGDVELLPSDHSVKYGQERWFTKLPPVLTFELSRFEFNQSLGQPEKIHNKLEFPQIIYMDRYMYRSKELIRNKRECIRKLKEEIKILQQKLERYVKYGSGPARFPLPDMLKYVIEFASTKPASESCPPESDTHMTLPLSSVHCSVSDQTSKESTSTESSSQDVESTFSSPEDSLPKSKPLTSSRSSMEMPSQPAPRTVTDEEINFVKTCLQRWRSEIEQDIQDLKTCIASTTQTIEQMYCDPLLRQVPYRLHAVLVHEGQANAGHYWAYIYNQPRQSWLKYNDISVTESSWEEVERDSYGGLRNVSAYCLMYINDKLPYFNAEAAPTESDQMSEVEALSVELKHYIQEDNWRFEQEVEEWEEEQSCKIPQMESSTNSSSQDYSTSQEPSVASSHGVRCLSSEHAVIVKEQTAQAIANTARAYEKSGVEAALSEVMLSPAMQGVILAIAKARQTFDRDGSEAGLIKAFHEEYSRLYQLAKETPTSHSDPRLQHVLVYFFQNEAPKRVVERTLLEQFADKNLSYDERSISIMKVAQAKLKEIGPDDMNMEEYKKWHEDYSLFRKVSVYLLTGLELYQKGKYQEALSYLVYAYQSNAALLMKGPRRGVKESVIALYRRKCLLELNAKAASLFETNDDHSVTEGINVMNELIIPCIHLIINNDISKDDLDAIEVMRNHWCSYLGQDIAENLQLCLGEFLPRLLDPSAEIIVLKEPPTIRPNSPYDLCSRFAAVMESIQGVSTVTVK
In short: as §1

Measured: log2 ratio of Biotin-Ahx-Ub-VS probe labelling

O=C(CCl)NCc1ccc2c(c1)OCO2
inactive: [1] 0.0675 | [2] -0.272 | [3] -0.3 | [4] -0.0121 | [5] -0.566
